# Experimental data published in ChEMBL document CHEMBL1157539, “Thousands of chemical starting points for antimalarial lead identification” (Nature, 2010).
# Experiments:
# Assay type in all cases: functional
# Plasmodium falciparum [1] = assay: GSK_TCMDC: Inhibition of Plasmodium falciparum 3D7 in whole red blood cells, using parasite LDH activity as an index of growth. Test compounds present at 2uM
# Plasmodium falciparum [2] = assay: GSK_TCMDC: Inhibition of Plasmodium falciparum Dd2 in whole red blood cells, using parasite LDH activity as an index of growth. Test compounds present at 2uM
# HepG2 = assay: GSK_TCMDC: Percent inhibition of human HepG2 cell line. Test compounds present at 10uM.
SMILES,Inhibition (Plasmodium falciparum [1]) [%],Inhibition (Plasmodium falciparum [2]) [%],Inhibition (HepG2) [%]
N#Cc1ccccc1N1CCN(C2CCC(NC(=O)c3n[nH]c4cc(C(F)(F)F)ccc34)CC2)CC1 (stereo not given),84,34,15
Nc1ccnc(N2CCC(CCOc3ccnc4cc(Cl)ccc34)CC2)c1.O=C(O)C(F)(F)F,100,99,34
CCN(CC)CCCNc1cc[n+]([O-])c2cc3ccccc3cc12,100,3,13
C=CC[C@H](C[C@H](O)[C@H](Cc1ccccc1)NC(=O)c1nn(-c2ccccc2)nc1C)C(=O)NC1CCCCC1,94,3,6
O=C(NCC1CCN(Cc2ccsc2)C1)c1cc(-c2cccc(C(F)(F)F)c2)cs1.O=C(O)C(F)(F)F (stereo not given),98,15,37
Cc1cccc(C)c1N1CCN(C2CCC(NC(=O)/C=C/c3ccccc3)CC2)CC1 (stereo not given),83,34,38
COc1ccc(CN2CCN(Cc3cc(Cl)ccc3O)CC2CCO)c(C)c1C (stereo not given),94,76,1
Br.CC1(C)N=C(N)N=C(N)N1OCc1cccc2c1ccc1ccccc12,95,97,63
COc1ccc2ncc(F)c(CCN3CCC(NCc4cc5c(cn4)OCCS5)CC3)c2c1.Cl,89,40,4
COc1ccc2nccc([C@@H](O)CN3CCC(NC(=O)/C(=C/c4ccccc4)c4ccc(-c5ccccc5)cc4)CC3)c2c1,94,38,4
